Bioassay records (PubChem)
PABP1 MLLE inh: blocks PAM2 peptide binding to the PABP1 MLLE domain | P11940 | GST-MLLE / FITC-PAM2 fluorescence polarization | inhibition, % at 20 µM | 0.36% of 360,000 active | AID 588489; in the data active means inhibition above about 35%, passing the limit was not always enough
EBV gp42 inh: EBV gp42 inhibition. 0.42% of 220,000 active. Q1HVG2. inhibition, % (tested at 21.74 µM). AID 1085. Fluorescence polarization binding assay, mP read-out; in the data active means inhibition above about 50%
Target sequence (Q1HVG2 whole entry, looked up): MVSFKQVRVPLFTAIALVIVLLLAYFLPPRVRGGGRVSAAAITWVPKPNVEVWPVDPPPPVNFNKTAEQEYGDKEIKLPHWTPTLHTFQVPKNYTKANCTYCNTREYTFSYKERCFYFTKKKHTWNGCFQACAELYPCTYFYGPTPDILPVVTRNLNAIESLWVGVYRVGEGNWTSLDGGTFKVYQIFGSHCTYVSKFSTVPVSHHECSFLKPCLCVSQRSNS
PABP polyA inh: PABP-poly(A) binding inhibition; P11940; calls only at 35 µM; 1% of 290,000 active; PABP-poly(A) RNA binding, fluorescence polarization; AID 2014;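 further: calls also rest on retests at 20 µM and on dose response follow-up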
MEX-5 binding: C. elegans MEX-5 TCR-2 RNA binding activity | activity score (negative = inhibition of binding), % at 10 µM | MEX-5/FITC-TCR2 RNA binding, fluorescence polarization; hits give low values | 0.38% of 300,000 active | AID 1832 | Q9XUB2;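 active means inhibition past about -25% in most replicates, and total fluorescence under double the plate's negative control median, limit read from the data; inconclusive means replicates evenly split on the limit, or fluorescence at least double controls; inactive means too little inhibition in most replicates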
eIF4H FP inh: inhibitors of RNA binding by human eIF4H | inhibition, % at 35 µM | Q15056 | eIF4H fluorescence polarization binding assay | AID 2012 | 0.94% of 290,000 active;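 further: calls also rest on retests at 20 µM and on dose response follow-up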
Of the large screens only hits and unclear results are named; the others gave an inactive call. Sampled rows, rich in hits. Any-hit rate of the full collection: about 1.8%. Unless noted, how the calls were made is not given here.

Cc1cc(-c2cccs2)c2c(N)c(C(=O)c3ccc4c(c3)OCO4)sc2n1	EBV gp42 inh 133
CC(Sc1nnc(C2CC2)n1-c1ccccc1)C(=O)N1CCCC1 (stereo not drawn)	none (no result: EBV gp42 inh, PABP polyA inh, MEX-5 binding, eIF4H FP inh)
COC(=O)c1ccc(CSc2ccccc2NC(=S)Nc2cccc(SC)c2)o1	none (no result: EBV gp42 inh, PABP polyA inh, MEX-5 binding, eIF4H FP inh)
COc1ccccc1N1CCN(CC(=O)N(CC(C)C)c2c(N)n(CC(C)C)c(=O)[nH]c2=O)CC1	none
Cc1ccc(C2C(C(=O)c3cccs3)=C(O)C(=O)N2c2nnc(C)s2)cc1 (stereo not drawn)	EBV gp42 inh 123, MEX-5 binding -67
O=C(O)c1ccc(N2C(=O)/C(=C/c3ccc(-c4ccc([N+](=O)[O-])cc4)o3)C=C2c2ccccc2)cc1	EBV gp42 inh 82
Oc1[nH]c2ccccc2c1N=Nc1ccccc1F	MEX-5 binding inconclusive, eIF4H FP inh inconclusive
COc1ccc(N/C(=C(/C(Cl)=C(Cl)Cl)[N+](=O)[O-])n2nnc3ccccc32)cc1	MEX-5 binding -42 (no result: PABP1 MLLE inh)
O=C(O)c1ccc(NC(=O)C2(c3ccccc3)CCCC2)cc1	none
O=C(Nc1ccc2nc(-c3ccco3)[nH]c2c1)c1ccco1	PABP polyA inh active
COc1ccc(C)cc1NC(=O)C(NC(=O)c1cc(OC)c(OC)c(OC)c1)C(C)C (stereo not drawn)	PABP polyA inh active, eIF4H FP inh 91
O=C(CSC1=NC2(CCCCC2)N=C1c1ccccc1)Nc1ccc2c(c1)OCCO2	PABP1 MLLE inh 46, PABP polyA inh inconclusive, eIF4H FP inh inconclusive
CCCS(=O)(=O)NC(=O)C1(C)CCN(C(=O)Cc2cccc3ccccc23)C1 (stereo not drawn)	none (no result: EBV gp42 inh, PABP polyA inh, MEX-5 binding, eIF4H FP inh)
O=C1S/C(=C\C=C\c2ccco2)C(=O)N1c1ccc(O)cc1	none
Cc1n[nH]c2c([N+](=O)[O-])c(=O)[nH]c(=O)n12	none (no result: EBV gp42 inh, PABP polyA inh, MEX-5 binding, eIF4H FP inh)
CCOc1ccc(CC(=O)N2CCN=C2SC)cc1	PABP polyA inh active
O=C(Nc1ccc(S(=O)(=O)Nc2nccs2)cc1)c1nn(-c2ccccc2)ccc1=O	eIF4H FP inh 77.1 (no result: EBV gp42 inh)
Cc1c(C(=O)N(C)Cc2ccc(F)cc2)sc(=O)n1Cc1ccc(Cl)c(Cl)c1	none (no result: EBV gp42 inh, PABP polyA inh, MEX-5 binding, eIF4H FP inh)
COc1cc2c(cc1OC)CN(C(=O)CSc1ccccc1C)CC2	PABP1 MLLE inh 45.5 (no result: EBV gp42 inh, PABP polyA inh, MEX-5 binding, eIF4H FP inh)
CCN(C(=O)CN1C(=O)NC2(CCCC2)C1=O)c1nc2c(C)cccc2s1	none (no result: EBV gp42 inh, PABP polyA inh, MEX-5 binding, eIF4H FP inh)
CC1C(=O)N(Cc2cn(CC3CCCCC3)nn2)CCS(=O)(=O)N1Cc1ccc(-c2ccc(Cl)cc2)cc1 (stereo not drawn)	none (no result: EBV gp42 inh, PABP polyA inh, MEX-5 binding, eIF4H FP inh)
Cc1ccc([N+](=O)[O-])cc1N=Nc1c(-c2ccc([N+](=O)[O-])cc2)[nH]n(C(N)=S)c1=O	EBV gp42 inh 107
ONc1cccnc1-n1nc(C(F)(F)F)cc1C(F)(F)F	eIF4H FP inh 64 (no result: PABP1 MLLE inh)
Cc1ccccc1NN=Nc1nc2c([nH]1)c(=O)n(C)c(=O)n2C	none (no result: MEX-5 binding)
CCOC(=O)N1CCN(C(=O)COc2ccc3c(c2)C(=O)CC(C)(C)O3)CC1	PABP polyA inh active, eIF4H FP inh inconclusive
CC1(C)CC(=O)C=C(c2ccc(-c3cnn(Cc4ccccc4)c3)cc2)C1=O	none (no result: EBV gp42 inh, PABP polyA inh, MEX-5 binding, eIF4H FP inh)
COc1ccc(CC(=O)Nc2ccccc2C(F)(F)F)cc1S(=O)(=O)N1CCOCC1	none (no result: EBV gp42 inh, PABP polyA inh, MEX-5 binding, eIF4H FP inh)
NC(N)=NC(=S)Nc1ccc(Cl)cc1	PABP1 MLLE inh 45
Cc1cccc(-n2ccc(=O)c(C(=O)Nc3ccc(S(=O)(=O)Nc4nccs4)cc3)n2)c1	none (no result: EBV gp42 inh)
CC(C)NC(=O)c1cc(-c2cccs2)nc2ccccc12	none (no result: EBV gp42 inh)
CC(=O)Nc1ccc2nc(-c3ccco3)[nH]c2c1	none
Cc1csc(NC(=O)C2(C)CCN2C(=O)C(C)C)c1C#N (stereo not drawn)	none (no result: EBV gp42 inh, PABP polyA inh, MEX-5 binding, eIF4H FP inh)
Cc1cc(C=O)c(C)n1-c1ccc(N2CCCC2)c([N+](=O)[O-])c1	none
O=C(O)COc1ccccc1C(Nc1cccnc1)c1cc(Cl)c2cccnc2c1O (stereo not drawn)	MEX-5 binding -59
N#Cc1c(NCCN)nc(NCc2ccccc2)c2c1CCN(Cc1ccccc1)C2	PABP polyA inh active, eIF4H FP inh 62 (no result: EBV gp42 inh, MEX-5 binding)
Nc1ncnc(N2CCOCC2)c1N	PABP polyA inh active, eIF4H FP inh 87
Nc1ccc(O)cc1C(=O)OCC(=O)C12CC3CC(CC(C3)C1)C2	PABP polyA inh active, eIF4H FP inh 68 (no result: EBV gp42 inh, MEX-5 binding)
CC(=O)Nc1c([N+](=O)[O-])cc2c3c(cccc13)CC2	none (no result: EBV gp42 inh, PABP polyA inh, MEX-5 binding, eIF4H FP inh)
CCOC(=O)N1CCC(NC(=O)c2ccc3c(c2)N(CC)CCS3)CC1	PABP1 MLLE inh 38 (no result: EBV gp42 inh, PABP polyA inh, eIF4H FP inh)
